Records with an inconclusive call do not appear. Entries that show only a call come without a potency. Activity calls are given as the source filed them. Unless noted, the call rests on the fitted dose curve.
Legend:
[1] = Nuclear factor erythroid 2-related factor 2/antioxidant responsive element (Nrf2/ARE) small molecule agonists: qHTS cell viability counter screen in human keratinocytes (AID 1919968; active means well fitted curve in the direction sought with a large enough effect in the repeat runs; an effect the other way counts as inactive or inconclusive; further: nearly all actives have a fitted effect of over 55% in size)
In short: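 In human HaCaT keratinocytes stably expressing an ARE-driven luciferase, compound exposure lasted 23 h at 37 C under 5% CO2. Viable cells are quantified with a protease-based fluorogenic reagent (CellTiter-Fluor) read 1 h after addition.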

[2] = Nuclear factor erythroid 2-related factor 2/antioxidant responsive element (Nrf2/ARE) small molecule agonists: luciferase reporter gene qHTS assay in human keratinocytes (AID 1919969); further: nearly all actives have a fitted effect of over 35% in size; further: potency means the concentration at half of the fitted maximal effect
[3] = molecular target: Gonadotropin-releasing hormone receptor (Homo sapiens) (UniProt P30968); assay: Human gonadotropin-releasing hormone receptor (GnRHR) small molecule agonists, calcium flux assay in GnRHR-HEK293 cells (AID 1920063); further: nearly all actives have a fitted effect of over 35% in size
Sequence of Gonadotropin-releasing hormone receptor (Homo sapiens) (P30968 whole entry, looked up): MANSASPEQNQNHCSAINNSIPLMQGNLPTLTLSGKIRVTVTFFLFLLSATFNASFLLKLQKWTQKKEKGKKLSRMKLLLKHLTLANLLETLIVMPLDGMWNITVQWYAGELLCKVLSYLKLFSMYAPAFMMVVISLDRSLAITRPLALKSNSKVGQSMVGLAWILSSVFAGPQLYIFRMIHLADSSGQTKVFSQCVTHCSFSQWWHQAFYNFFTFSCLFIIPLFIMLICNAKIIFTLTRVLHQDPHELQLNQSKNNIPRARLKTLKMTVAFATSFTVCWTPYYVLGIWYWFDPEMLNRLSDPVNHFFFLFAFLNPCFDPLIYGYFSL
In short: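 Intracellular calcium rise is the read-out: engineered human GnRHR HEK293 cells, dye-loaded, are exposed to DMSO-dissolved compounds and fluorescence at Ex/Em 480/540 is tracked for 3 min.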

[4] = molecular target: KiSS-1 receptor (Homo sapiens) (UniProt Q969F8); assay: Human kisspeptin (KISS1R) small molecule agonists, calcium flux assay in KISS1R-HEK293 cells (AID 1920064; active means well fitted curve in the direction sought with a large enough effect in the repeat runs; an effect the other way counts as inactive or inconclusive)
Sequence of KiSS-1 receptor (Homo sapiens) (Q969F8 whole entry, looked up): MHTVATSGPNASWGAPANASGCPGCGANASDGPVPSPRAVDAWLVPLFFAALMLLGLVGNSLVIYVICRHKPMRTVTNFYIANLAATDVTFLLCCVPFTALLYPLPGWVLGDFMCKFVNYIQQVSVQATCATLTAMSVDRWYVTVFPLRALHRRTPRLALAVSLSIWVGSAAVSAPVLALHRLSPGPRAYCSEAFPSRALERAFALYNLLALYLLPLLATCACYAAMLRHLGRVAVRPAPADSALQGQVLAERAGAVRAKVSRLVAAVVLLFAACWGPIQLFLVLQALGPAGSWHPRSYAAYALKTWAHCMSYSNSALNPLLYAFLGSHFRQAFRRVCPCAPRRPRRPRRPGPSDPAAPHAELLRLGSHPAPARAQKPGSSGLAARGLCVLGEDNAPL
In short: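 Concentration-response testing used 15 concentrations in triplicate on human KISS1R-expressing HEK293 cells. Calcium-dependent fluorescence (Ex/Em 480/540) was followed kinetically for 3 min after compound transfer.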

[5] = G protein-coupled receptor (GPCR) small molecule agonists, calcium flux assay: HEK293 wild type cell line counter screen (AID 1920065)
In short: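 Fluorescence intensity signals activation. After overnight (18 h) culture and a 1 h calcium dye load at 37 C, compounds are added by pin tool and the plate read at 480/540 nm for 3 min in 1 s steps.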

[6] = p53 small molecule agonists, cell-based qHTS assay with human liver microsomes (AID 1963577)
In short: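 Compounds act here after metabolic activation: human liver microsomes and NADPH, both at 0.5 mg/mL final, were co-added to p53RE-bla cells. Incubation ran 16 h at 37 C, followed by LiveBLAzer detection.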

[7] = p53 small molecule agonists, cell-based qHTS assay with rat liver microsomes (AID 1963578)
In short: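 Read-out is beta-lactamase reporter fluorescence (LiveBLAzer, 2 h, room temperature, dark) in p53RE-bla cells treated 16 h at 37 C with compound, rat liver microsomes and NADPH, both 0.5 mg/mL final.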

[8] = p53 small molecule agonists, cell-based qHTS assay with human liver microsomes: qHTS cell viability counter screen (AID 1963579); further: nearly all actives have a fitted effect of over 45% in size
In short: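 Cells carrying the p53 response-element beta-lactamase reporter are treated for 16 h at 37 C with test compounds in the presence of human liver microsomes and NADPH (both 0.5 mg/mL final); ATP-based CellTiter-Glo luminescence then reports viability.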

[9] = p53 small molecule agonists, cell-based qHTS assay with rat liver microsomes: qHTS cell viability counter screen (AID 1963580); further: nearly all actives have a fitted effect of over 45% in size
In short: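 Luminescent ATP readout (CellTiter-Glo, 30 min at room temperature) reports viability of p53RE-bla HCT-116 cells after 16 h at 37 C with test compounds under metabolic activation by rat liver microsomes and NADPH at 0.5 mg/mL final each.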

[10] = p53 small molecule agonists, cell-based qHTS assay: qHTS cell viability counter screen (AID 1963581); further: nearly all actives have a fitted effect of over 45% in size
In short: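 Luminescence from CellTiter-Glo, reflecting ATP content, serves as the cytotoxicity measure; it is taken after the 2 h reporter substrate step in HCT-116 p53RE-bla cells dosed for 16 h at 37 C.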

[11] = p53 small molecule agonists, cell-based qHTS assay (AID 1963582; active means well fitted activation curve with a large enough effect in the signal ratio in the repeat runs, not every such curve was filed as active; the % refers to the signal ratio)
In short: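 After plating, p53RE-bla cells sat 5 h in the incubator; compounds or DMSO vehicle were pinned in; a 16 h incubation at 37 C followed; FRET substrate was added and, 2 h later at RT, fluorescence was measured.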

[12] = molecular target: 5-hydroxytryptamine receptor 2A (Homo sapiens) (UniProt P28223); assay: 5-hydroxytryptamine receptor 2A (HTR2A) small molecule antagonists, cell-based qHTS assay (AID 1963586); further: nearly all actives have a fitted effect of over 45% in size
Sequence of 5-hydroxytryptamine receptor 2A (Homo sapiens) (P28223 whole entry, looked up): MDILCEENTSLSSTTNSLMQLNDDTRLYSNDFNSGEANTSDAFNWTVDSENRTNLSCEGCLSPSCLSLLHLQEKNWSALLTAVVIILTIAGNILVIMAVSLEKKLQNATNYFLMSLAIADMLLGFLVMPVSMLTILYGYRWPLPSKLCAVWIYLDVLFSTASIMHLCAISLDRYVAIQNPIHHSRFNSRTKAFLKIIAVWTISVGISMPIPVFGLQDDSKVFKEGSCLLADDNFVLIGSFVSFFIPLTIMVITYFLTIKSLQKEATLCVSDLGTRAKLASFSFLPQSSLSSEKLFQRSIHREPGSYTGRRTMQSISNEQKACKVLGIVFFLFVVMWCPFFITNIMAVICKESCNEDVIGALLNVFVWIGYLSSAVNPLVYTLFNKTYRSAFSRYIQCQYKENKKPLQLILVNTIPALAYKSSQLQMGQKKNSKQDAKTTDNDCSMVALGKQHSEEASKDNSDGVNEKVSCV
In short: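 CHO cells stably expressing human HTR2A were plated for 18 h at 37 C, then loaded with calcium dye for 1 h. Compounds were preincubated 5 min at room temperature before DOI (4 nM solution) was added. Kinetic fluorescence was read for 3 min.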

[13] = molecular target: 5-hydroxytryptamine receptor 2A (Homo sapiens) (UniProt P28223); assay: 5-hydroxytryptamine receptor 2A (HTR2A) small molecule agonists, cell-based qHTS assay (AID 1963587); further: nearly all actives have a fitted effect of over 30% in size
In short: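 HTR2A-CHO cells, plated 18 h at 37 C/5% CO2, dye-loaded 1 h at 37 C; compounds in DMSO added by pin tool (agonist mode). Intracellular calcium flux read as kinetic fluorescence on FDSS over 2 min at 1 s intervals.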

[14] = molecular target: Muscarinic acetylcholine receptor M1 (Homo sapiens) (UniProt P11229); assay: Cholinergic receptor muscarinic 1 (CHRM1) small molecule antagonists, cell-based qHTS assay (AID 1963588); further: nearly all actives have a fitted effect of over 40% in size; further: potency means the concentration at half of the fitted maximal effect
Sequence of Muscarinic acetylcholine receptor M1 (Homo sapiens) (P11229 whole entry, looked up): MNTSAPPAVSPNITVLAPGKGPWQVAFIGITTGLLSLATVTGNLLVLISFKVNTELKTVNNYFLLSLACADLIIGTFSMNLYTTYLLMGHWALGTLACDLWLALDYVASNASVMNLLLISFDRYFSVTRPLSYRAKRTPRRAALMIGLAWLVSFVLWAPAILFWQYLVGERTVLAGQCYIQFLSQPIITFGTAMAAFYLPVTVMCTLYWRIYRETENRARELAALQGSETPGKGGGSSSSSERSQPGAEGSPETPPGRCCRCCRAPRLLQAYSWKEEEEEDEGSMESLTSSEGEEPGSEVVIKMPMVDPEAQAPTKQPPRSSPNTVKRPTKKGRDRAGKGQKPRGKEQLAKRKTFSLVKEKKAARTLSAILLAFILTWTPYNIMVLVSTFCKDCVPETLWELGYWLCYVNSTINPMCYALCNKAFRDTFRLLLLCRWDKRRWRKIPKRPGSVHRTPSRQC
In short: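 Compounds were tested at 15 concentrations in three independent runs. Dye-loaded CHRM1-CHO cells were exposed 5 min at room temperature before stimulation by acetylcholine added at 50nM. Intracellular calcium was read kinetically on FDSS for 3 min.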

[15] = molecular target: Muscarinic acetylcholine receptor M1 (Homo sapiens) (UniProt P11229); assay: Cholinergic receptor muscarinic 1 (CHRM1) small molecule agonists, cell-based qHTS assay (AID 1963589); further: nearly all actives have a fitted effect of over 35% in size
In short: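 Fluorescent calcium dye reports M1 activation in stably transfected CHO cells. Compounds, 15 concentrations, added after 1 h dye loading at 37 C; kinetic reading at 1 sec intervals.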

[16] = cAMP Responsive Elements (CRE) small molecule agonists, cell-based qHTS assay (AID 1963590)
In short: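 Compound exposure lasted 3 h at 37 C/5% CO2 in CRE-bla HEK 293T cells grown in assay medium with 10% dialyzed FBS and 25 mM HEPES. Reporter signal came from LiveBLAzer B/G FRET substrate, 2 h, room temperature.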

[17] = cAMP Responsive Elements (CRE) small molecule antagonists, cell-based qHTS assay (AID 1963591; active means well fitted inhibition curve with a large enough effect in the signal ratio in the repeat runs, not every such curve was filed as active; the % refers to the signal ratio)
In short: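 Stimulation used NKH477 at a final 0.25 uM for 3 h in compound-treated CRE-bla HEK293T cells, seeded 18 h beforehand. Reporter activity was measured with LiveBLAzer B/G FRET substrate after 2 h at room temperature.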

[18] = molecular target: Beta-2 adrenergic receptor (Homo sapiens) (UniProt P07550); assay: Adrenergic beta2 receptor (ADRB2) small molecule antagonists, cell-based qHTS assay (AID 1963592); further: series mostly up to about 92 µM; nearly all actives have a fitted effect of over 50% in size
Sequence of Beta-2 adrenergic receptor (Homo sapiens) (P07550 whole entry, looked up): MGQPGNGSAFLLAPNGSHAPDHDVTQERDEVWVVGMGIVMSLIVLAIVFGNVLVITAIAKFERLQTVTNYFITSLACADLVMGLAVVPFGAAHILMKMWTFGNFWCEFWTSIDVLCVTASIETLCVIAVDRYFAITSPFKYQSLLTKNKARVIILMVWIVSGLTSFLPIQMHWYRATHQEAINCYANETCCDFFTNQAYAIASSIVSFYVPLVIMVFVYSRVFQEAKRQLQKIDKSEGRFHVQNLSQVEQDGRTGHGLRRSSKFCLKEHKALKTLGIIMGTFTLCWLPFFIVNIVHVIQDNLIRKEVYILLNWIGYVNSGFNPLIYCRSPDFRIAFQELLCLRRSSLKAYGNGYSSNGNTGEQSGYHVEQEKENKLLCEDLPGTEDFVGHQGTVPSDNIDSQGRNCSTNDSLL
In short: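 Assay format: CHO-ADRB2 cells, 18-20hr seeding at 37C/5% CO2, then compound plus 1nM isoproterenol agonist mix for 0.5hr RT. Homogeneous time-resolved fluorescence cAMP detection after 1hr, expressed as 665/615 nm ratio.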

[19] = molecular target: D(2) dopamine receptor (Homo sapiens) (UniProt P14416); assay: Dopamine D2 receptor (DRD2) small molecule agonists, cell-based qHTS assay (AID 1963594); further: nearly all actives have a fitted effect of over 35% in size
Sequence of D(2) dopamine receptor (Homo sapiens) (P14416 whole entry, looked up): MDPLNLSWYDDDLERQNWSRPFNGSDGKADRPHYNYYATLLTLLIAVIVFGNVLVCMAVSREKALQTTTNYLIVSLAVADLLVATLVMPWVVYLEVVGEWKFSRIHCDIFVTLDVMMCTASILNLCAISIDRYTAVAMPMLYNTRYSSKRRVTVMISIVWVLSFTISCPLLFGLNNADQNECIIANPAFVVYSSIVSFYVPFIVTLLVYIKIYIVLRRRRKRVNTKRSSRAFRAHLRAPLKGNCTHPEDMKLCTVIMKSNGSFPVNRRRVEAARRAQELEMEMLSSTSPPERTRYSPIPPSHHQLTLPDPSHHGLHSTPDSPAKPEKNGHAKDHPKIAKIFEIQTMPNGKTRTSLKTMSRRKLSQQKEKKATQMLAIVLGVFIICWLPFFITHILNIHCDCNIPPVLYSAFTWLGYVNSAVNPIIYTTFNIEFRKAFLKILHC
In short: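 HEK293 cells stably expressing DRD2 were cultured 24 h at 37 C, then given Ro20-1724 (0.1 mM final) and compounds for 10 min at room temperature. NKH477 (200nM) was then added for 30 min. cAMP was read by HTRF.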

[20] = molecular target: D(2) dopamine receptor (Homo sapiens) (UniProt P14416); assay: Dopamine D2 receptor (DRD2) small molecule antagonists, cell-based qHTS assay (AID 1963595; active means well fitted inhibition curve with a large enough effect in the signal ratio in the repeat runs, with a control signal flat; the % refers to the signal ratio)
In short: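 HEK293 cells stably expressing DRD2 were preincubated with 0.1 mM Ro20-1724, then with compound for 10 min at room temperature. Cells were stimulated with 200 nM NKH477 plus 12 nM quinpirole for 30 min, and cAMP was read by HTRF.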

Row | SMILES | Potency [1] | Potency [2] | Potency [3] | Potency [4] | Potency [5] | Potency [6] | Potency [7] | Potency [8] | Potency [9] | Potency [10] | Potency [11] | Potency [12] | Potency [13] | Potency [14] | Potency [15] | Potency [16] | Potency [17] | Potency [18] | Potency [19] | Potency [20]
1 | CC[N+]1(CC)CCC(OC(=O)C(O)(c2ccccc2)c2ccccc2)C1 (centres undefined) | inactive | inactive | inactive | inactive | inactive | inactive | inactive | inactive | inactive | inactive | inactive | inactive | inactive | 0.0023 µM (active) | inactive | inactive | inactive | inactive | inactive | inactive
2 | CC(C)N(C(=O)SCC(Cl)=C(Cl)Cl)C(C)C | inactive | inactive | inactive | inactive | inactive | inactive | inactive | inactive | inactive | inactive | inactive | inactive | inactive | 23.4 µM (active) | inactive | inactive | inactive | inactive | inactive | inactive
3 | CCCCCCC#N | inactive | inactive | inactive | inactive | inactive | inactive | inactive | inactive | inactive | inactive | inactive | inactive | inactive | inactive | inactive | inactive | inactive | inactive | inactive | inactive
4 | CCN(CC)CCO | inactive | inactive | inactive | inactive | inactive | inactive | inactive | inactive | inactive | inactive | inactive | inactive | inactive | inactive | inactive | inactive | inactive | inactive | inactive | inactive
5 | CNC(C)(C)Cc1ccccc1 | inactive | inactive | inactive | inactive | inactive | inactive | inactive | inactive | inactive | inactive | inactive | inactive | inactive | inactive | inactive | inactive | inactive | inactive | inactive | inactive
6 | ClCC(Cl)(Cl)Cl | inactive | inactive | inactive | inactive | inactive | inactive | inactive | inactive | inactive | inactive | inactive | inactive | inactive | inactive | inactive | inactive | inactive | inactive | inactive | inactive
7 | CCC1(c2ccccc2)CCC(=O)NC1=O (centres undefined) | inactive | inactive | inactive | inactive | inactive | inactive | inactive | inactive | inactive | inactive | inactive | inactive | inactive | inactive | inactive | inactive | inactive | inactive | inactive | inactive
8 | Cc1cc(Cl)ccc1N=CN(C)C | inactive | inactive | inactive | inactive | inactive | inactive | inactive | inactive | inactive | inactive | inactive | inactive | inactive | inactive | inactive | inactive | inactive | inactive | inactive | inactive
9 | CCOC(=O)c1ccccc1S(=O)(=O)NC(=O)Nc1nc(Cl)cc(OC)n1 | inactive | inactive | inactive | inactive | inactive | inactive | inactive | inactive | inactive | inactive | inactive | inactive | inactive | inactive | inactive | inactive | inactive | inactive | inactive | inactive
10 | CCC/C=N/O | inactive | inactive | inactive | inactive | inactive | inactive | inactive | inactive | inactive | inactive | inactive | inactive | inactive | inactive | inactive | inactive | inactive | inactive | inactive | inactive
11 | C=CC(C)=O | inactive | 5.97 µM (active) | inactive | inactive | inactive | inactive | inactive | inactive | inactive | inactive | inactive | inactive | inactive | inactive | inactive | inactive | inactive | inactive | inactive | inactive
12 | Nc1c(Br)cc([N+](=O)[O-])cc1[N+](=O)[O-] | inactive | inactive | inactive | inactive | inactive | inactive | inactive | inactive | inactive | inactive | inactive | inactive | inactive | inactive | inactive | inactive | inactive | inactive | inactive | inactive
13 | COc1cccc(C=O)c1 | inactive | inactive | inactive | inactive | inactive | inactive | inactive | inactive | inactive | inactive | inactive | inactive | inactive | inactive | inactive | inactive | inactive | inactive | – | inactive
14 | Cc1ccccc1CCl | inactive | inactive | inactive | inactive | inactive | inactive | inactive | inactive | inactive | inactive | inactive | inactive | inactive | inactive | inactive | inactive | inactive | inactive | inactive | inactive
15 | CCCBr | inactive | inactive | inactive | inactive | inactive | inactive | inactive | inactive | inactive | inactive | inactive | inactive | inactive | inactive | inactive | inactive | inactive | inactive | inactive | inactive
16 | CCOC(=O)N(C)N=O | inactive | inactive | inactive | inactive | inactive | inactive | inactive | inactive | inactive | inactive | inactive | inactive | inactive | inactive | inactive | inactive | inactive | inactive | inactive | inactive
17 | CCN(Cc1ccc(Cl)nc1)/C(=C/[N+](=O)[O-])NC | inactive | inactive | inactive | inactive | inactive | inactive | inactive | inactive | inactive | inactive | inactive | inactive | inactive | inactive | inactive | inactive | inactive | inactive | inactive | inactive
18 | BrCC(Br)c1ccccc1 (centres undefined) | inactive | inactive | inactive | inactive | inactive | inactive | inactive | inactive | inactive | inactive | inactive | inactive | inactive | inactive | inactive | inactive | inactive | inactive | inactive | inactive
